“And” between values parts separate entries of the source, which are not always exact repeats. Identical values can stand only once. Records with an inconclusive call do not appear. The source made the active and inactive calls. Rule for the calls: active = hit-call score of the fitted dose curve at least 0.9, where 1 is the maximum; inconclusive = response in the unintended direction; inactive = score below 0.9.
biological target: Retinoic acid receptor RXR-alpha (Homo sapiens) (UniProt P19793); experiment: OT_NURR1_NURR1RXRa_1440: Odyssey Thera (OT) 24-hour HEK293T Protein Complementation Assay for Nurr1/retinoid X receptor (RXR) (AID 2283386)
Outline: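 HEK293T cells were dosed with compound and read 24 h later by fluorescence intensity in a protein-fragment complementation format, where Nurr1–RXRα interaction reconstitutes a split reporter. Activity was fitted as gain of signal relative to DMSO baseline.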

Retinoic acid receptor RXR-alpha (Homo sapiens), sequence (P19793 whole entry, looked up, the tested form may be a part): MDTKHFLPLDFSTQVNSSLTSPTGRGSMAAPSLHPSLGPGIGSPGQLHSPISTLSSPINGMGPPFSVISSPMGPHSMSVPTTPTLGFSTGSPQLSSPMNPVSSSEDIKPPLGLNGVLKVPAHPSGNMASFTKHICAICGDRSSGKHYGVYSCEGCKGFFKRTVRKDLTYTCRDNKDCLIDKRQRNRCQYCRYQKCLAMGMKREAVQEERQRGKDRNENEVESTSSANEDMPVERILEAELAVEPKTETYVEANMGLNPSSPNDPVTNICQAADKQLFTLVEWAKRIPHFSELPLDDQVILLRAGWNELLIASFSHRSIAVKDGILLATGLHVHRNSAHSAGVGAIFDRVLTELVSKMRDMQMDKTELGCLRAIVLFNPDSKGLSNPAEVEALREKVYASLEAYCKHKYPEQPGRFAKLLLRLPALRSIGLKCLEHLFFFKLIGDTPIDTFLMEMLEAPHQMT

| Compound | outcome | AC50 |
| --- | --- | --- |
| CN(C)C(=S)S | inactive | – |
| CCN(CCO)CCO | inactive | – |
| O=c1[nH]c(=O)n(Cl)c(=O)n1Cl | inactive | – |
| COc1ccc(N)cc1 | – | 13.8 µM (active) |
| O=C(CBr)c1ccc(O)cc1 | inactive | – |
| N#CCCC(Br)(C#N)CBr (stereo unspecified) | inactive | – |
| Nc1ccc(N)cc1 | inactive | – |
| CCOc1ccc(N)cc1 | inactive | – |
| COc1nn(C(=O)NS(=O)(=O)c2ccccc2OC(F)(F)F)c(=O)n1C | inactive | – |
| OCCCCO | inactive | – |
| O=[N+]([O-])c1ccccc1O | inactive | – |
| Nc1ncn[nH]1 | inactive | – |
| CC(C)=CC1C(C(=O)OCc2cccc(Oc3ccccc3)c2)C1(C)C (stereo unspecified) | inactive | – |
| COc1ccccc1N | inactive | – |
| COC(=O)Nc1cccc(OC(=O)Nc2cccc(C)c2)c1 | inactive | – |
| O=C(NC(=O)c1c(F)cccc1F)Nc1ccc(Cl)cc1 | inactive | – |
| OCCN(CCO)CCO | inactive | – |
| O=c1nc(O)n(Cl)c(=O)n1Cl | inactive | – |
| Clc1cccc(Cl)c1 | inactive | – |
| O=C(O)C1(c2ccc3c(c2)OC[C@H](Cc2ccc(-c4ccccc4)cc2)[C@H]3O)CCCC1 | – | 79.5 µM (active) and 87.5 µM (active) |
| CCOP(=S)(OCC)O/N=C(\C#N)c1ccccc1 | inactive | – |
| N#CS | inactive | – |
| CC(C)(C)c1ccccc1O | inactive | – |
| Cc1cc(C)cc(C)c1 | inactive | – |
| Clc1cccc(Cl)c1Cl | inactive | – |
| CCCCCCCCCCCCc1cccc(S(=O)(=O)O)c1 | inactive | – |
